# PubChem BioAssay (NCATS)
# Values joined by “and” are separate entries in the source; they are usually repeats but may differ in a detail not shown here. Equal entries are not always repeated. Records with an inconclusive call do not appear. The source holds several records for some structures; these can differ, active in one and inactive in another. Active and inactive are the calls of the source. The call rests on the fitted dose curve; in most records, active means well fitted curve in the direction sought with a large enough effect; inconclusive means small, poorly fitted or top-dose-only effect, or another doubt; inactive means no such curve, though single readings can be large; an effect the other way counts as inactive or inconclusive.
# Experiment: Quantitative highthroughput screen to assess conditional lethalithy of SEM cells grown in RPMI1640 with unreated serum (RPMI+s) (AID 1963883); further: nearly all actives have a fitted effect of over 35% in size; further: potency means the concentration at half of the fitted maximal effect;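 on viability: 100% = DMSO wells and 0% = empty wells without cells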
# Details: SEM B-ALL cells, CellTiter-Glo viability, 48 h; series mostly up to 45.8 µM
# How it was run: (§1)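 Each medium arm—HPLM with 10% dialyzed FBS, or RPMI1640 with 5 mM glucose and 10% untreated or dialyzed FBS—was screened against an 11-point, 3-fold compound titration for 48 h at 37 °C, with CellTiter-Glo luminescence as endpoint.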
row,SMILES,Potency
1,CN(C)[C@@H]1C(=O)C(C(N)=O)=C(O)[C@@]2(O)C(=O)C3=C(O)c4c(O)cccc4[C@@](C)(O)[C@H]3C[C@@H]12,inactive
2,CNC(=O)N1N=C(c2ccc(N)cc2)c2cc3c(cc2CC1C)OCO3 (centres undefined),8.33 µM (active)
3,C[C@]12CC[C@H]3[C@@H](CC[C@@]45O[C@H]4C(O)=C(C#N)C[C@]35C)[C@H]1CC[C@H]2O,18.7 µM (active)
4,CC(C)(O)C(=O)Nc1ccc([N+](=O)[O-])c(C(F)(F)F)c1,inactive
5,CNC(=O)c1ccc(N2C(=S)N(c3ccc(C#N)c(C(F)(F)F)c3)C(=O)C23CCC3)cc1F,inactive

# Experiment: Quantitative highthroughput screen to assess conditional lethalithy of SEM cells grown in RPMI1640 with dialyzed fetal bovine serum (RPMI+ds) (AID 1963884); further: nearly all actives have a fitted effect of over 35% in size; further: potency means the concentration at half of the fitted maximal effect;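 on viability: 100% = DMSO control wells and 0% = empty wells without cells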
# Details: SEM B-ALL cells, RPMI+dialyzed FBS, CellTiter-Glo viability, 48 h; series mostly up to 45.8 µM
# How it was run: as §1
row,SMILES,Potency
1,CC(C)c1cccc(C(C)C)c1O,inactive
2,CNC(=O)N1N=C(c2ccc(N)cc2)c2cc3c(cc2CC1C)OCO3 (centres undefined),5.9 µM (active)
3,Cn1cc(C2=C(c3cn(C4CCN(Cc5ccccn5)CC4)c4ccccc34)C(=O)NC2=O)c2ccccc21,5.9 µM (active)
4,CC(C)[C@H]1C(=O)N[C@H](CO)Cc2c[nH]c3cccc(c23)N1C,inactive

# Experiment: Cellular viability qHTS for adrenocortical cancer (ACC) cell line SW-13 (AID 1963989);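 further: cells grown in serum-free medium with ITS supplement; on the % scale 0 is the no-effect control and ±100 the full control effect; nearly all actives have a fitted effect of over 65% in size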
# Details: SW-13 ACC cells viability, CellTiter-Glo, 48 h; activity (max response): stronger effect = lower value
# How it was run: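 Luminescent ATP read-out (CellTiter-Glo, 20 min at room temperature) measured metabolically competent SW-13 cells after 48 h compound treatment. Final concentrations spanned up to 46 uM; bortezomib served as positive control.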
row,SMILES,activity (max response)
1,CN(C)[C@@H]1C(=O)C(C(N)=O)=C(O)[C@@]2(O)C(=O)C3=C(O)c4c(O)cccc4[C@@](C)(O)[C@H]3C[C@@H]12,15% (inactive) and 6.24% (inactive)
2,CCOC(=O)Nc1ccc(NCc2ccc(F)cc2)cc1N,-1.78% (inactive)
3,Cc1cc(SCc2sc(-c3ccc(C(F)(F)F)c(F)c3)nc2C)ccc1OCC(=O)O,-20.9% (inactive)
4,CC(C)c1cccc(C(C)C)c1O,18.8% (inactive) and -6.92% (inactive)
5,C[C@]12CC[C@H]3[C@@H](CC[C@@]45O[C@H]4C(O)=C(C#N)C[C@]35C)[C@H]1CC[C@H]2O,-2% (inactive)
6,O=c1[nH]c2ccccc2n1CCCN1CCC(n2c(=O)[nH]c3cc(Cl)ccc32)CC1,-19.5% (inactive)
7,Cn1cc(C2=C(c3cn(C4CCN(Cc5ccccn5)CC4)c4ccccc34)C(=O)NC2=O)c2ccccc21,-7.67% (inactive) and -14.7% (inactive)
8,CCNC(=O)CC1N=C(c2ccc(Cl)cc2)c2cc(OC)ccc2-n2c(C)nnc21 (centres undefined),-19.5% (inactive)
9,C#CC1(O)CCC2C3CCC4=CC(=O)CCC4(C)C3CCC21C (centres undefined),9.7% (inactive)
10,CC(C)(O)C(=O)Nc1ccc([N+](=O)[O-])c(C(F)(F)F)c1,-7.23% (inactive)
11,CC(C)[C@H]1C(=O)N[C@H](CO)Cc2c[nH]c3cccc(c23)N1C,-2.75% (inactive)

# Experiment: Cellular viability qHTS for adrenocortical cancer (ACC) cell line NCI-H295R (AID 1963990); further: nearly all actives have a fitted effect of over 60% in size; further: potency means the concentration at half of the fitted maximal effect
# Details: CellTiter-Glo ATP luminescence, 48 h; series mostly up to 46.1 µM
# How it was run: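 IC50 and maximal efficacy derive from four-parameter logistic modelling of titration curves, with reads scaled between DMSO-only wells (0%) and doxorubicin hydrochloride (100% inhibition). Compounds spanned up to 46 uM over 48 h.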
row,SMILES,Potency
1,CN(C)[C@@H]1C(=O)C(C(N)=O)=C(O)[C@@]2(O)C(=O)C3=C(O)c4c(O)cccc4[C@@](C)(O)[C@H]3C[C@@H]12,inactive
2,Cc1cc(SCc2sc(-c3ccc(C(F)(F)F)c(F)c3)nc2C)ccc1OCC(=O)O,inactive
3,CC(C)c1cccc(C(C)C)c1O,inactive and 23.1 µM (active)
4,O=c1[nH]c2ccccc2n1CCCN1CCC(n2c(=O)[nH]c3cc(Cl)ccc32)CC1,16.4 µM (active) and inactive
5,Cn1cc(C2=C(c3cn(C4CCN(Cc5ccccn5)CC4)c4ccccc34)C(=O)NC2=O)c2ccccc21,inactive
6,CCNC(=O)CC1N=C(c2ccc(Cl)cc2)c2cc(OC)ccc2-n2c(C)nnc21 (centres undefined),inactive
7,C#CC1(O)CCC2C3CCC4=CC(=O)CCC4(C)C3CCC21C (centres undefined),inactive
8,CC(C)(O)C(=O)Nc1ccc([N+](=O)[O-])c(C(F)(F)F)c1,inactive
9,CC(C)[C@H]1C(=O)N[C@H](CO)Cc2c[nH]c3cccc(c23)N1C,inactive
